{"source": "PubChem BioAssay (NCATS)", "note": "Results filed as inconclusive are left out. Active and inactive are the calls of the source. Calls come from the whole dose curve; as a rule, active = well fitted cell-killing curve with a large enough effect; inconclusive = small, poorly fitted or top-dose-only effect, or effect the other way; inactive = no such curve, though single readings can be large or run the other way. Potency is the fitted concentration of half-maximal effect."}
{"test": "Quantitative High-Throughput drug screen in 47 multiple myeloma cell lines against the NCATS MIPE library collection: JIM1_ECACC cell viability assay (AID 1918964)", "settings": "JIM1 myeloma viability, CellTiter-Glo ATP luminescence, 48 h; series mostly up to 45.8 µM; viability (% of DMSO): at the top concentration", "description": "PI: Beverly A. Mock Ph.D.\nLaboratory of Cancer Biology and Genetics,\nCenter for Cancer Research, National Cancer Institute,\nNational Institute of Health, Bethesda, Maryland\nDrug resistance and disease progression are common in multiple myeloma (MM) patients, underscoring the need for new therapeutic combinations. […] We hypothesized that effective combinations would reduce MYC expression and enhance p16 activity. […] These preclinical data identify potentially useful drug combinations for evaluation in drug-resistant MM and reveal potential mechanisms of combined drug sensitivity.\nDescribed herein is the primary MIPE qHTS used to cherrypick compounds. Validated compounds were then further tested for potential synergistic activiy.\n[1] Peat TJ, Gaikwad SM, Dubois W, Gyabaah-Kessie N, Zhang S, Gorjifard S, Phyo Z, Andres M, Hughitt VK, Simpson RM, Miller MA, Girvin AT, Taylor A, Williams D, D'Antonio N, Zhang Y, Rajagopalan A, Flietner E, Wilson K, Zhang X, Shinn P, Klumpp-Thomas C, McKnight C, Itkin Z, Chen L, Kazandijian D, Zhang J, Michalowski AM, Simmons JK, Keats J, Thomas CJ, Mock BA. Drug combinations identified by high-throughput screening promote cell cycle transition and upregulate Smad pathways in myeloma. Cancer Lett. 2023 Aug 1;568:216284. doi: 10.1016/j.canlet.2023.216284. Epub 2023 Jun 24. PMID: 37356470; PMCID: PMC10408729.\nSEQUENCE No. (e.g., 1, 2, 3, etc.); […] (e.g., Cells, Incubation, Reagent, etc.); VALUE and DESCRIPTION.\n1; Cells; 5 uL; white, solid bottom 1536-well Greiner assay plate.\n2; Compounds; 23 nL; Kalypsis pin tool (Wako USA) equipped with a 1536-well pin head to transfer to the assay plates.\n3; Incubation; 48 hours; 37C incubation.\n4; Reagent;5uL; CellTiter Glo (Promega).\n5; Detector; 425V; Luminescence; Viewlux PerkinElmer.\nNOTES (numbers refer to Sequence numbers above)\n1. The cell-based screening methods employed in this study were like those previously published. Briefly, the corresponding myeloma cell lines were screened in 1,536-well plates with 500 cells, 5-uL per well for inhibition of cell viability (assessed by measuring ATP levels with CellTiterGlo).\n2. NCATS MIPE 4.0 library of approved and investigational drugs were added using the Kalypsis pin tool. Wells treated with DMSO only for 100% viability and media only wells for 0% viability were used as controls.\n3. The assay plates were covered and incubated for 48 hours in a 37C, 5% CO2 incubator with controlled humidity.\n4. After 48 hours, CellTilter-GloTM luminescent substrate mix (Promega) reagent was added to the assay plate and plates we incubated for 5 min at room temperature.\n5. Signal was measured as median relative luminescence units on a ViewLux (PerkinElmer) multiplate reader.\n[1] Heske CM, Davis MI, Baumgart JT, Wilson K, Gormally MV, Chen L, Zhang X, Ceribelli M, Duveau DY, Guha R, Ferrer M, Arnaldez FI, Ji J, Tran HL, Zhang Y, Mendoza A, Helman LJ, Thomas CJ. Matrix Screen Identifies Synergistic Combination of PARP Inhibitors and Nicotinamide Phosphoribosyltransferase (NAMPT) Inhibitors in Ewing Sarcoma. Clin Cancer Res. 2017 Dec 1;23(23):7301-7311. doi: 10.1158/1078-0432.CCR-17-1121. Epub 2017 Sep 12. PMID: 28899971; PMCID: PMC6636827."}
{"smiles": "COc1cc2nccc(Oc3ccc(NC(=O)Nc4ccc(F)cc4F)c(F)c3)c2cc1OC", "viability (% of DMSO)": "66.3% (inactive)"}
{"smiles": "CC[C@H](NC(=O)[C@H](C)NC)C(=O)N1C[C@@H](O)C[C@H]1Cc1c(-c2[nH]c3cc(F)ccc3c2C[C@H]2C[C@H](O)CN2C(=O)[C@H](CC)NC(=O)[C@H](C)NC)[nH]c2cc(F)ccc12", "Potency": "2.09 µM (active)"}
{"smiles": "C=CCc1cccc(C=NNC(=O)CN2CCN(Cc3ccccc3)CC2)c1O", "Potency": "5.26 µM (active)"}
{"smiles": "CCN1C[C@H](C)n2c(c(O)c3c(=O)n(Cc4ccc(F)c(Cl)c4)nc(C(=O)NC)c32)C1=O", "viability (% of DMSO)": "96.5% (inactive)"}
{"smiles": "Cc1cccc(Nc2nc(N[C@@H]3CCCC[C@H]3N)ncc2C(N)=O)c1", "Potency": "5.9 µM (active)"}
{"smiles": "COc1ccc(-c2cc3nccn3c(Nc3ncccc3C(N)=O)n2)cc1OC", "Potency": "0.372 µM (active)"}
{"smiles": "COc1ccc(-c2oc3c(CC=C(C)C)c(O)cc(O)c3c(=O)c2O)cc1", "viability (% of DMSO)": "148% (inactive)"}
{"smiles": "O=C(CO)N1CCC(c2[nH]nc(-c3ccc(Cl)cc3)c2-c2ccncn2)CC1", "viability (% of DMSO)": "97.8% (inactive)"}
{"smiles": "CN(C)c1ccc(-c2nc3ncc(Cl)c(N4CCN(CC(=O)Nc5nccs5)CC4)c3[nH]2)cc1", "viability (% of DMSO)": "140% (inactive)"}
{"smiles": "O=C(c1ccc(C=Cc2n[nH]c3ccccc23)cc1)N1CCNCC1", "Potency": "3.72 µM (active)"}
{"smiles": "CCC(=C(CC)c1ccc(O)cc1)c1ccc(O)cc1", "Potency": "16.6 µM (active)"}
{"smiles": "FC(F)(F)c1ccc(C=Cc2nc(COc3ccc(CCCCn4ccnn4)cc3)co2)cc1", "Potency": "0.0074 µM (active)"}
{"smiles": "N#CC(c1ccc(Cl)cc1)c1c(Cl)cc(-n2ncc(=O)[nH]c2=O)cc1Cl", "note": "(stereo not given)", "Potency": "20.9 µM (active)"}
{"smiles": "CC(C)=CCCC(C)=CCCC(C)=CCCC(C)=CCCC(C)=CCCC(C)=CCCC(C)=CCCC(C)=CCCC(C)=CCO", "viability (% of DMSO)": "124% (inactive)"}
{"smiles": "Cc1ccccc1-n1c(Cn2nc(-c3cccc(O)c3)c3c(N)ncnc32)nc2cccc(C)c2c1=O", "Potency": "1.18 µM (active)"}
{"smiles": "COc1cc([C@H]2Oc3cc([C@H]4Oc5cc(O)cc(O)c5C(=O)[C@H]4O)ccc3O[C@H]2CO)ccc1O", "viability (% of DMSO)": "117% (inactive)"}
{"smiles": "COc1ccc(-c2cc(=O)c3c(O)cc(O[C@@H]4O[C@H](CO[C@@H]5O[C@@H](C)[C@H](O)[C@@H](O)[C@@H]5O)[C@@H](O)[C@H](O)[C@@H]4O)cc3o2)cc1O", "viability (% of DMSO)": "119% (inactive)"}
{"smiles": "CNC(=O)c1cc(COc2nnc(Nc3ccc(Cl)cc3)c3ccoc23)ccn1", "viability (% of DMSO)": "111% (inactive)"}
{"smiles": "OC[C@H]1O[C@@H](O[C@H]2[C@@H](O)[C@@](O)(CO)O[C@@H]2CO)[C@H](O)[C@@H](O)[C@@H]1O", "viability (% of DMSO)": "78.7% (inactive)"}
{"smiles": "CC(=O)OCC(=O)[C@@]12OC(C)(C)O[C@H]1C[C@H]1[C@@H]3C[C@H](F)C4=CC(=O)C=C[C@]4(C)[C@@]3(F)[C@@H](O)C[C@@]12C", "viability (% of DMSO)": "78% (inactive)"}
{"smiles": "CN(C)CCOc1ccc(-c2nc(-c3ccc4c(c3)CCC4=NO)c(-c3ccncc3)[nH]2)cc1", "Potency": "18.7 µM (active)"}
{"smiles": "OC(c1cc(C(F)(F)F)nc2c(C(F)(F)F)cccc12)C1CCCCN1", "note": "(stereo not given)", "Potency": "16.6 µM (active)"}
{"smiles": "Cc1ccc2c(c1)c1c(n2CCc2ccc(C)nc2)CCN(C)C1", "viability (% of DMSO)": "100% (inactive)"}
{"smiles": "CCOC(=O)N1CCN([N+]([O-])=NOc2cc(ON=[N+]([O-])N3CCN(C(=O)OCC)CC3)c([N+](=O)[O-])cc2[N+](=O)[O-])CC1", "viability (% of DMSO)": "73% (inactive)"}
{"smiles": "Oc1cc(O)cc(C=Cc2ccc(O)c(O)c2)c1", "Potency": "16.6 µM (active)"}
{"smiles": "Clc1ccc(COC(Cn2ccnc2)c2ccc(Cl)cc2Cl)c(Cl)c1", "note": "(stereo not given)", "Potency": "26.4 µM (active)"}
{"smiles": "CC[C@H](CC#N)OC(=O)N[C@@H](C)c1cccc(NC(=O)Nc2ccc(-c3cnco3)c(OC)c2)c1", "Potency": "13.2 µM (active)"}
{"smiles": "CCOC(=O)N1c2ccc(C(F)(F)F)cc2[C@@H](N(Cc2cc(C(F)(F)F)cc(C(F)(F)F)c2)C(=O)OC)C[C@H]1CC", "viability (% of DMSO)": "103% (inactive)"}
{"smiles": "CC[C@H](C)C(=O)O[C@H]1C[C@H](O)C=C2C=C[C@H](C)[C@H](CC[C@@H](O)C[C@@H](O)CC(=O)O)[C@H]21", "viability (% of DMSO)": "77% (inactive)"}
{"smiles": "CCCCCCCCCCCCCC(=O)N[C@H](CO)[C@H](O)c1ccc([N+](=O)[O-])cc1", "Potency": "14.8 µM (active)"}
{"smiles": "COc1nc(C)cnc1NS(=O)(=O)c1cccnc1-c1ccc(-c2nnco2)cc1", "viability (% of DMSO)": "175% (inactive)"}
{"smiles": "CCNC(=O)Nc1ccc(Oc2ncnc(N)c2C=NOC)cc1Cl", "Potency": "2.64 µM (active)"}
{"smiles": "O=c1[nH]c(=O)n([C@H]2C[C@@H](O)[C@@H](CO)O2)cc1I", "viability (% of DMSO)": "109% (inactive)"}
{"smiles": "CN1c2ccccc2C(=O)N2CCc3c([nH]c4ccccc34)C21", "note": "(stereo not given)", "viability (% of DMSO)": "123% (inactive)"}
{"smiles": "Nc1ncnc2c1c(-c1cccc(OCc3ccccc3)c1)cn2C1CC(CN2CCC2)C1", "note": "(stereo not given)", "Potency": "0.469 µM (active)"}
{"smiles": "CC(C)[C@H](O)C(=O)N[C@@H](C)C(=O)N[C@@H]1C(=O)N(C)CCc2ccccc21", "viability (% of DMSO)": "90.1% (inactive)"}
{"smiles": "Cc1cc(OCCCS(C)(=O)=O)cc(C)c1-c1cccc(COc2ccc3c(c2)OC[C@H]3CC(=O)O)c1", "viability (% of DMSO)": "68.4% (inactive)"}
{"smiles": "CNC(=O)c1cc(Oc2ccc(NC(=O)Nc3ccc(Cl)c(C(F)(F)F)c3)c(F)c2)ccn1", "Potency": "13.2 µM (active)"}
{"smiles": "CCN(CC)CCCCNc1nc2cc(Cl)c(Cl)cc2nc1-c1ccc(-c2cccs2)s1", "Potency": "9.35 µM (active)"}
{"smiles": "CN(CC=CC#CC(C)(C)C)Cc1cccc2ccccc12", "viability (% of DMSO)": "92.6% (inactive)"}
